# According to PMC13083723 (Patterns, 2026):
# Out of some 5,400 compounds screened, about 190 (3.5%) showed an effect of 50% or more. The sample as a whole holds a higher share of strong results than the screen did. Positions of bridges follow the written chain, without caps; N, C: chain ends. Non-standard residues stand in square brackets, D forms with d. Residues, ends and D or L forms follow the SMILES beside them. *: point of attachment. NMeF = CN[C@@H](Cc1ccccc1)C(=O)O; X1 = CCC(C)C(N)C1=NC(C(=O)*)CS1; dOrn = NCCC[C@@H](N)C(=O)O
# Tested on: Vero-E6
# Assay: primary screen, phospholipidosis by LipidTOX staining; higher = more effect of the substance
# Settings: 10 µM
# Procedure, shortened: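 Single-concentration screen at 10 μM, with DMSO 0.1 v/v % and amiodarone 10 μM as controls. Read-out is LipidTOX Red phospholipid staining, which tolerates aldehyde fixation, in Vero-E6 cells.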
row,Structure (SMILES),result_ITMP
1,O[C@H]1[C@H]2[C@H](O)CCCN2C[C@H]1O,0.57%
2,CSCC[C@H](NC(=O)[C@H](CC(C)C)NC(=O)[C@@H](Cc1c[nH]c2ccccc12)NC(=O)[C@H](Cc1ccccc1)N(C)C(=O)[C@@H](Cc1c[nH]c2ccccc12)NC(=O)[C@@H](N)CCCN=C(N)N)C(N)=O (H-R[dW][NMeF][dW]LM-NH2),-1.85%
3,CCOC(=O)Nc1ccc2c(c1)N(C(=O)CCN(CC)CC)c1ccccc1S2,12%
4,Cc1nc(=O)c2c([nH]1)CCSC2,-2.05%
5,O=C(N[C@H]1CN2CCC1CC2)c1cnc2ccsc2c1O,-2.55%
6,O=S(=O)(OC[C@H]1O[C@@](COS(=O)(=O)[O][Al]([OH])[OH])(O[C@H]2O[C@H](COS(=O)(=O)[O][Al]([OH])[OH])[C@@H](OS(=O)(=O)[O][Al]([OH])[OH])[C@H](OS(=O)(=O)[O][Al]([OH])[OH])[C@H]2OS(=O)(=O)[O][Al]([OH])[OH])[C@@H](OS(=O)(=O)[O][Al]([OH])[OH])[C@@H]1OS(=O)(=O)[O][Al]([OH])[OH])[O][Al]([OH])[OH],6.9%
7,Cc1cc(N2CCOCC2)cc2nc(-c3c(NC[C@@H](O)c4cccc(Cl)c4)cc[nH]c3=O)[nH]c12,-0.86%
8,COc1cc(N)c(Cl)cc1C(=O)OCCN1CCCCC1,-1.25%
9,Cn1ncnc1COc1nn2c(-c3cc(F)ccc3F)nnc2cc1C(C)(C)C,-6.83%
10,COc1ccc2c(c1)CN(C)CC2c1ccc(Cl)c(Cl)c1 (centres unmarked),12.7%
11,CCC(C)C(N)C1=NC(C(=O)N[C@@H](CC(C)C)C(=O)N[C@H](CCC(=O)[O-])C(=O)N[C@H](C(=O)N[C@H]2CCCCNC(=O)[C@H](CC(N)=O)NC(=O)[C@@H](CC(=O)[O-])NC(=O)[C@@H](Cc3cnc[nH]3)NC(=O)[C@@H](Cc3ccccc3)NC(=O)[C@@H]([C@H](C)CC)NC(=O)[C@@H](CCCN)NC2=O)[C@@H](C)CC)CS1 (some centres unmarked) (X1-L[dE]IK[dOrn][dI][dF][dH][dD]N; lactam 4-C),-3.81%
12,Clc1ccc2c(c1)N=C(N1CCNCC1)c1ccccc1N2,77.7%
13,C=C1C(=O)O[C@@H]2[C@H]3C(C)=CC[C@@]34O[C@@]4(C)CC[C@@H]12,2.15%
14,CCN1CCN(C(=O)NC(C(=O)N[C@@H]2C(=O)N3[C@@H]2SC(C)(C)[C@@H]3C(=O)[O-])c2ccccc2)C(=O)C1=O (some centres unmarked),-2.05%
15,OCCN1CCN(CC/C=C2/c3ccccc3Sc3ccc(C(F)(F)F)cc32)CC1,83.6%
16,CN(C)c1ccc2nc3ccc(N(C)C)cc3[s+]c2c1,5.81%
17,C[N+](C)(C)CC(=O)[O-],-1.21%
18,COc1ccc(CCN(C)CCCOc2ccc(S(=O)(=O)c3c(C(C)C)c4ccccc4n3C)cc2)cc1OC,84.7%
19,COc1cc2c(N3CCN(C(=O)Nc4ccc(OC(C)C)cc4)CC3)ncnc2cc1OCCCN1CCCCC1,23%
20,CC1(C)S[C@@H]2[C@H](NC(=O)Cc3ccccc3)C(=O)N2[C@H]1C(=O)[O-],-4.24%
21,COc1cc2c(Nc3ccc(NC(=O)c4ccccc4)cc3)ncnc2cc1OCCCN1CCOCC1,-3.61%
22,c1ccc(CNCc2ccc(CN3CCCNCCNCCCNCC3)cc2)nc1,-2%
23,C/C=C1/[C@H]2C=C(C)C[C@]1(N)c1ccc(=O)[nH]c1C2,-2.16%
24,N#CCc1ccccc1C#Cc1ccc(CCC(=O)O)c(F)c1,-8.03%
25,O=C(NCC(=O)N1CC[C@H](N[C@H]2CC[C@@](O)(c3ccc(-c4ncccn4)cn3)CC2)C1)c1cccc(C(F)(F)F)c1,-0.29%

row,Structure (SMILES),result_ITMP
1,c1cc(Nc2cc(C3CC3)n[nH]2)nc(Nc2ccc3nc[nH]c3c2)n1,-1.4%
2,O=C(O)c1ccccc1C(=O)Nc1ccc(-c2ccccc2)cc1,-1.06%
3,COc1ccc(CCN(C)CCc2ccc(OC)c(OC)c2)cc1OC,-1.15%
4,O=C(Nc1ccccc1)Nc1ccc(-c2ccc(C(=O)[C@@H]3CCC[C@H]3C(=O)O)cc2)cc1 [R4A_0000400_001 / SPE_K28861668],-3.95%
5,CC(C)c1ccc(C(=O)c2cccs2)c(SCCCCCCCCN(C)C)n1,77%
6,C#C[C@]1(OC(C)=O)CCC2C3CCC4=C/C(=N/O)CCC4C3CC[C@@]21CC (some centres unmarked),1.9%
7,Cc1c(-c2ccc(O)cc2)n(Cc2ccc(OCCN3CCCCCC3)cc2)c2ccc(O)cc12,57.2%
8,CCCCOc1cc(C(=O)OCCN(CC)CC)ccc1N,18.9%
9,Cc1cc(Nc2ncc(Cl)c(Nc3ccccc3S(=O)(=O)C(C)C)n2)c(OC(C)C)cc1C1CCNCC1,50.9%
10,CN1C[C@@H]2CN(c3ccc(-c4ccccc4)nn3)C[C@@H]2C1,-1.43%
11,CC1(C)CC[C@]2(C(=O)O)CC[C@]3(C)[C@H](C(=O)C=C4[C@@]5(C)C=C(C#N)C(=O)C(C)(C)[C@@H]5CC[C@]43C)[C@@H]2C1,-1.94%
12,O=S(=O)([O-])Oc1ccc(C(c2ccc(OS(=O)(=O)[O-])cc2)c2ccccn2)cc1,-7.14%
13,CN(CC[C@@H](Oc1ccc(-c2ccccc2)cc1)c1ccc(F)cc1)CC(=O)O,0.25%
14,C=CC(=O)Nc1cccc(Oc2nc(Nc3ccc(N4CCN(C)CC4)cc3OC)ncc2Cl)c1,-1.32%
15,CNC(=O)CN1CCC(Oc2cc3c(Nc4cccc(Cl)c4F)ncnc3cc2OC)CC1,27.2%
16,CN(CCCN1c2ccccc2CCc2ccccc21)CC(=O)c1ccc(Cl)cc1,13.8%
17,c1cc2c(cc1[C@H]1OC[C@H]3[C@@H]1CO[C@@H]3c1ccc3c(c1)OCO3)OCO2,-6.11%
18,c1ccc2c(Cc3c[nH]c4ccccc34)c[nH]c2c1,-4.8%
19,CC(C)c1cc(C(=O)N2Cc3ccc(CN4CCN(C)CC4)cc3C2)c(O)cc1O,8.21%
20,CC(C)CCN1c2nc(Nc3cc(F)c(O)c(F)c3)ncc2N(C)C(=O)C1C (centres unmarked),17.5%
21,c1ccc([C@@H]2C[C@H]2NC2CCNCC2)cc1,27.9%
22,CC1(C)S[C@@H]2[C@H](NC(=O)COc3ccccc3)C(=O)N2[C@H]1C(=O)[O-],-2.47%
23,OC[C@@H](O)[C@@H](O)CO,-7.96%
24,CN1[C@@H]2CC[C@H]1C[C@@H](OC(=O)c1c[nH]c3ccccc13)C2.CN1[C@@H]2CC[C@H]1C[C@H](OC(=O)c1c[nH]c3ccccc13)C2,19.1%
25,CCn1c2ccccc2c2cc(CNC)ccc21,73.3%

row,Structure (SMILES),result_ITMP
1,Cc1cc(-c2ccc(/N=N/c3ccc4c(S(=O)(=O)[O-])cc(S(=O)(=O)[O-])c(N)c4c3O)c(C)c2)ccc1/N=N/c1ccc2c(S(=O)(=O)[O-])cc(S(=O)(=O)[O-])c(N)c2c1O,10.1%
2,C[C@@H]1CCO[C@H]2Cn3cc(C(=O)NCc4ccc(F)cc4F)c(=O)c(O)c3C(=O)N12,-4.23%
3,Cn1nccc1Nc1nccc(-c2ccn([C@H](CO)c3ccc(Cl)c(F)c3)c(=O)c2)n1 [R4A_0003897_001 / SPE_A20830788],1.66%
4,COc1ccc(NC(=O)c2ccc(-c3ccc(-c4noc(C)n4)cc3C)cc2)cc1OCCN(C)C,81.5%
5,CN(C)CCCN1c2ccccc2Sc2ccccc21,37.7%
6,CC/C(=C(\c1ccc(OCCN(C)C)cc1)c1cccc(O)c1)c1ccccc1,77.7%
7,OC[C@@H](O)C(O[C@@H]1O[C@H](CO)[C@H](O)[C@H](O)[C@H]1O)[C@H](O)[C@@H](O)CO (some centres unmarked),-8.28%
8,Nc1nc2c(c(N3CCNCC3)n1)CCC1=C2[C@@H]2CCCC[C@@H]2O1,70.7%
9,O=C(c1ccc(OCCN2CCCCC2)cc1)c1c(-c2ccc(O)cc2)sc2cc(O)ccc12,74.6%
10,Nc1ncnc2c1ncn2C1OC2COP(=O)([O-])OC2C1O (centres unmarked),-10.8%
11,CN(CCOc1ccc(NS(C)(=O)=O)cc1)CCc1ccc(NS(C)(=O)=O)cc1,-1.68%
12,CN(C)CCCN1c2ccccc2Sc2ccc(Cl)cc21,104%
13,CN(C)CCCN1c2ccccc2CCc2ccc(Cl)cc21,47.3%
14,NCCC(Oc1ccc(C(F)(F)F)cc1)c1ccccc1 (centres unmarked),62.2%
15,CN1CCN2c3ccccc3Cc3ccccc3C2C1 (centres unmarked),15.9%
16,COC1CCN(C(=O)c2cc(Cc3n[nH]c(=O)c4ccccc34)ccc2F)CC1,2.83%
17,CC(C)COCC(CN(Cc1ccccc1)c1ccccc1)N1CCCC1 (centres unmarked),66.8%
18,CCN1C(=O)CN=C2NC=C(c3ccc(-c4nnc[nH]4)nc3C)N=C21,-2.57%
19,COc1cc(/C=C/C(=O)[O-])ccc1O,-1.05%
20,O=C(NOCC1CC1)c1ccc(F)c(F)c1Nc1ccc(I)cc1Cl,1.02%
21,c1ccc(CNc2ncnc3nc[nH]c23)cc1,-8.79%
22,COc1ccc2cc1Oc1ccc(cc1)C[C@H]1c3cc(c(OC)cc3CCN1C)Oc1c(OC)c(OC)cc3c1[C@H](C2)N(C)CC3,17.4%
23,CNCCCC12CCC(c3ccccc31)c1ccccc12,107%
24,Nc1ncnc2[nH]cnc12,-2.75%
